# Laboratory results reported in PubChem BioAssay (Tox21).
# Records with an inconclusive call do not appear. Activity calls are given as the source filed them. The call rests on the fitted dose curve; in most records, active means well fitted cell-killing curve with a large enough effect in the repeat runs; inconclusive means weak or mixed curves, or effect the other way; inactive means flat fitted curve, though single readings scatter.
# Test: qHTS RealTime-Glo MT Cell Viability Assay in HEK293 cells - 40 hour (AID 1224874); further: nearly all actives have a fitted effect of over 50% in size
# Conditions: RealTime-Glo luminescence, hits give low values
# Text: U.S. Tox21 Program National Center for Advancing Translational Sciences [NCATS] NIH Chemical Genomics Center [NCGC] U.S. Environmental Protection Agency [EPA] National Institutes of Environmental Health Sciences [NIEHS] National Toxicology Program [NTP] U.S. Food and Drug Administration [FDA] Tox21 Assay Overview: Measure of cell viability is critical in the cell-base assay. Analysis of cell viability is necessary for the characterization of cell responses to cytotoxic drugs and environmental stress. A RealTime-Glo MT Cell Viability Assay to monitor cell viability in real time of continues cell culture during 40 hours of compound treatment was used to screen Tox21 10K library compounds in Hek293 cells. The RealTime-Glo MT Cell Viability Assay is a nonlytic, homogeneous, bioluminescent method to measure cell viability in real time using a simple, plate-based method. The assay involves adding NanoLuc luciferase and a cell-permeant prosubstrate to cells in culture. Viable cells reduce the proprietary prosubstrate to generate a substrate for NanoLuc luciferase. This substrate diffuses from cells into the surrounding culture medium, where it is rapidly used by the NanoLuc Enzyme to produce a luminescent signal. The signal correlates with the number of viable cells, making the assay well suited for cytotoxicity studies.
# Tox21 Assay Protocol Summary: The mixture of Hek293 cell suspension and reagents were dispensed at 600cells/6 ul/well in 1536-well tissue culture treated black solid bottom plates using a Multidrop dispenser. After the assay plates were incubated at a 37 C/5% CO2 incubator for 5 hours, 23 nL of compounds dissolved in DMSO, positive and negative controls was transferred to the assay plate by a pintool work station. The plates were incubated at 37 C for 40 hours. The luminescence intensity were measured at 0h, 8h, 16h, 24h, 32h and 40h time points using ViewLux plate reader during compound treatment.
# On the % scale 0 is the no-effect control and ±100 the full control effect.
row,Structure (SMILES),max response
1,CCCCN(CCCC)CCCCCCN(CCCC)CCCC,-10.4% (inactive)
2,COC(=O)/C=C(\C)CCC=C(C)C,9.52% (inactive)
3,CCCC(=O)OC,-2.73% (inactive)
4,CN(C)c1ccncc1,-16.5% (inactive)
5,CC(=O)Nc1ccc(S(=O)(=O)Nc2cc(C)on2)cc1,0.358% (inactive)
6,CSC(=O)c1cccc2nnsc12,-1.81% (inactive)
7,CN(C)c1cc(NC(=O)CNC(C)(C)C)c(O)c2c1C[C@H]1C[C@H]3[C@H](N(C)C)C(=O)C(C(N)=O)=C(O)[C@@]3(O)C(=O)C1=C2O,2.22% (inactive)
8,Cc1cc(C)c(C)c(C)c1,-10% (inactive)
9,Cc1ccc(S(=O)(=O)NC(=O)NN2CC3CCCC3C2)cc1 (stereo not given),5.04% (inactive)
10,Cc1cc2c(cc1CC(=O)c1sccc1S(=O)(=O)Nc1onc(C)c1Cl)OCO2,6.15% (inactive)
11,CCCc1ncc(C(=O)O)s1,0.25% (inactive)
12,CC12CCCC=C1C(=O)OC2=O (stereo not given),7.32% (inactive)
13,Cc1ccccc1OCC(=O)O,3.48% (inactive)
14,CCCCCC(CC)OC(=O)CCCOc1ccc(Cl)cc1Cl (stereo not given),2.48% (inactive)
15,CCCC(=O)C(CC)Sc1ccoc1C (stereo not given),-5.27% (inactive)
16,CCC(C)SSC(C)CC (stereo not given),3.14% (inactive)
17,CCCCCCCCC1CO1 (stereo not given),-0.591% (inactive)
18,NNC(=O)CCCCC(=O)NN,3.47% (inactive)
19,C[n+]1ccccc1/C=N/O,0.0286% (inactive)
20,CC(C)(O)c1ccc(C(C)(C)O)cc1,0.887% (inactive)

row,Structure (SMILES),max response
1,CNCCc1ccccn1,-0.337% (inactive)
2,CCOC(=O)CN1CCCC1=O,0.653% (inactive)
3,Cc1nc2ccc(Cl)cc2[nH]1,7.55% (inactive)
4,Cc1ccc(O)c(C(=O)c2ccccc2)c1,-5.5% (inactive)
5,CC(=O)OC/C=C(/C)CCC=C(C)C,-1.6% (inactive)
6,CCc1ncc(C)[nH]1,1.1% (inactive)
7,CNC(=O)c1c(I)c(NC(C)=O)c(I)c(C(=O)O)c1I,3.75% (inactive)
8,CCCOc1ccc(C(=O)OCCN(CC)CC)cc1N,0.981% (inactive)
9,O=S(=O)(O)CC(O)CCl (stereo not given),5.44% (inactive)
10,C=C(C)C(=O)OCCCC,11.4% (inactive)
11,N=C(N)N1CCc2ccccc2C1,0.0826% (inactive)
12,COc1cc2nc(N3CCN(C(=O)C4CCCO4)CC3)nc(N)c2cc1OC (stereo not given),-19.2% (inactive)
13,CCOCCOCCOC(C)=O,7.47% (inactive)
14,C[C@@H]1CC[C@@]2(OC1)O[C@H]1C[C@H]3[C@@H]4CC[C@H]5C[C@@H](O)CC[C@]5(C)[C@H]4CC(=O)[C@]3(C)[C@H]1[C@@H]2C,-0.328% (inactive)
15,CCCCC(CC)CCC(CC(C)C)OS(=O)(=O)O (stereo not given),-2.38% (inactive)
16,C=CC(C)(CCC=C(C)C)OC(=O)C(C)C (stereo not given),0.514% (inactive)
17,CCOc1ccccc1OCCN[C@H](C)Cc1ccc(OC)c(S(N)(=O)=O)c1,-2.4% (inactive)
18,CC(=O)SCC(CC(=O)c1ccc(C)cc1)C(=O)O (stereo not given),-0.0795% (inactive)
19,COc1cc(C(=O)NC2CCCNC2)cc(OC)c1OC (stereo not given),1.36% (inactive)
20,CC(O)CCCCn1c(=O)c2c(ncn2C)n(C)c1=O (stereo not given),0.953% (inactive)
